Each structure is given as a SMILES string. Unmarked numbers belong to inactive results. The source made the active and inactive calls.

This experiment is described as follows: ATP-based viability of Huh7 replicon cells – cell-based, CellTiter-Glo luminescence, basal, 48 h, cytotoxicity control for HCV replication inhibitor project, primary screen (AID 1143).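 Note: Huh7 hepatoma cells carrying a hepatitis C replication reporter with no stimulus; test concentration not given here.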 The conditions noted are these: higher = more signal, called active from +8 up or from −8 down. Background: Replicon systems follow genome replication, usually without infectious particles.
`CC(=O)OC[C@H]1O[C@@H](ON=C[C@@H](C)[C@H](OCc2ccccc2)C(C)C)[C@H](OC(C)=O)[C@@H](OC(C)=O)[C@@H]1OC(C)=O`: the z-score was 0.558.

Regarding `CN1C(=O)C2C=CC(C(O)C(c3ccccc3)c3ccccc3)N(NC(=O)OC(C)(C)C)C2C1=O` (stereo unspecified), the z-score was -0.0027.

Consider `COC(=O)C1=C(C)N(Cc2ccccc2)[C@]23O[C@](C(=O)OC)(C(=O)N2[C@@H]1c1ccccc1)[C@H]1CCOC(=O)[C@H]13`, for which the z-score was -0.147.

For `C=C(CCCC)C(=O)CC[C@@H](OC(C)=O)c1cccc(OCCO)c1`, the z-score was -7.53.

Turning to `CO[C@@H]1COC(=O)CC=C[C@@H](C)[C@@H]2C=C[C@@H](O)[C@@H](COC(=O)CC=C[C@H]1C)O2`, the z-score is -0.972.

In the case of `COC(=O)[C@@]1(Cc2ccccc2)[C@H]2c3cc(C(=O)N4CCCC4)n(Cc4ccccn4)c3C[C@H]2CN1C(=O)c1ccccc1`, the z-score was -1.5.

As to `CCOC(=O)NN=C1C[C@@H](O)[C@@H](O)[C@@H]2[C@@H]3C(=O)N(C(C)(C)C)C(=O)[C@@H]3CC[C@@H]12`, the z-score is 0.312.

In the case of `C=CCN1C(=O)[C@]2(O[C@H](CCn3cc(CCO)nn3)[C@@H]([Si](C)(C)c3ccc(OC)cc3)[C@@H]2C)c2cc(N3CCOC3=O)ccc21`, the z-score is -4.23.

Regarding `CCOc1ccc(N2C(=O)/C(=C/C=C/c3ccccc3OC)S(=O)(=O)C2c2cccc([N+](=O)[O-])c2)cc1` (stereo unspecified), the z-score is -4.29.

On to `O[C@@H](Cc1ccccc1)[C@H]1C2C=CCCC(c3ccccc3)=C2CN1Cc1cccc(Cl)c1` (stereo partly specified), for which the z-score was -1.31.

`CO[C@H]1O[C@H](CO)[C@@H](OC(=O)Nc2ccc(C#N)cc2)[C@H](OC(=O)c2cc3ccccc3[nH]2)[C@H]1OC(=O)c1cc2ccccc2[nH]1`: the z-score is -3.88.

In the case of `Cc1ccc(S(=O)(=O)N[C@@H]2COC(=O)[C@H](C)COC(=O)CC=C[C@H]2C)cc1`, the z-score was 0.405.

As for `C=CC[C@@H]1C=C[C@H](ON=C2c3cc(OC)ccc3O[C@H](c3cccc(OC)c3)[C@H]2O)[C@@H](CO)O1`, the z-score is -0.375.

As for `C=CCC(OC(C)=O)[C@@H]1[C@@H](N(Cc2cc3ccccc3o2)C(=O)Cc2ccc(F)cc2)c2cc(OCCCO)ccc2N1C(=O)Cc1ccc(OC)cc1` (stereo partly specified), the z-score is -0.276.

In the case of `CCOC(=O)[C@H](CC(C)C)NC(=O)CCC1CC(OC(=O)NCCc2ccc(F)cc2)CC2(CCCC(COC(=O)NCc3ccccc3)O2)O1` (stereo partly specified), the z-score was -4.31.

Regarding `O=C1[C@H]2[C@H]3[C@H](O)[C@H](O)CC(=NOC[C@@H](O)COCc4ccco4)[C@H]3CC[C@H]2C(=O)N1Cc1ccc2c(c1)OCO2`, the z-score is -0.012.

Regarding `CC(CCC(=O)OC[C@H]1O[C@H](C#Cc2ccccc2)C=C[C@@H]1Oc1ccc(C)cc1)=NOC[C@@H](O)[C@H]1O[C@@H]2OC(C)(C)O[C@@H]2[C@H]1O`, the z-score is -0.416.

Take `CC(C)(C)N1CC=CC23O[C@@H]4C=CCCOC(=O)C4[C@H]2C(=O)N(CCCCCO)[C@@H]3C1=O` (stereo partly specified): the z-score is -0.128.

Consider `CCc1cc2c(nc1CC)CCN(CCC(C)=NO[C@@H](C)c1cc(-c3c(C)cc(C)cc3C)no1)C2`, for which the z-score was -2.21.

In the case of `CC(C)CON=C1C[C@@H](O)[C@@H](O)[C@@H]2[C@@H]3C(=O)N(Cc4ccccc4)C(=O)[C@@H]3CC[C@@H]12`, the z-score was 0.674.

Regarding `COCCCNC(=O)[C@@]1(C)c2ccccc2C(=O)N(Cc2ccc(OC(F)(F)F)cc2)[C@H]1c1ccc(CO)cc1`, the z-score was -1.27.

On to `O=C1C2=CC[C@H]3C(=O)N(Cc4ccc5c(c4)OCO5)C(=O)[C@H]3[C@H]2[C@H](O)[C@@H]2O[C@H]12`, for which the z-score was 0.279.

`COc1ccc(O[C@H]2C=C[C@@H](c3ccccc3)O[C@@H]2COC(=O)CCC(C)=NOC(C)CN2CCCCc3nc(C)c(C)cc32)cc1` (stereo partly specified): the z-score was -0.622.

In the case of `CC(CCN1CCCCc2nc(C)c(C)cc21)=NOC(C)CN1CCCCc2nc(C)c(C)cc21` (stereo unspecified), the z-score was -2.16.

For the compound `O=C1[C@H]2[C@H]3[C@H](O)[C@H](O)CC(=NOCc4ccccc4)[C@@H]3CC[C@H]2C(=O)N1C1CCCCC1`, the z-score is -0.48.

In the case of `COc1ccc([Si](C)(C)[C@@H]2[C@@H](CCO)O[C@]3(C(=O)N(Cc4ccc(NC(C)=O)cc4)c4ccccc43)[C@H]2C)cc1`, the z-score is -8.01 (active).

On to `Cc1cc2c(c(=O)o1)[C@H](O)[C@H]1O[C@H]1C2=O`, for which the z-score is -2.97.

Regarding `O=C1[C@H]2[C@H]3[C@H](O)[C@H](O)CC(=NOC[C@@H](O)COCc4ccco4)[C@H]3CC[C@H]2C(=O)N1C1CCCCC1`, the z-score is -2.97.

As to `[N-]=[N+]=Nc1ccccc1C[C@@]1(C(N)=O)N=C(c2ccc(OCCCO)cc2)O[C@@H]1c1ccccc1`, the z-score is -4.04.

On to `CCOC(=O)NN=C1C[C@@H](O)[C@@H](O)[C@@H]2[C@@H]3C(=O)N(CC)C(=O)[C@@H]3CC[C@@H]12`, for which the z-score is 0.225.

With `CC(C)NC(=O)[C@@]1(c2ccc([N+](=O)[O-])cc2)CC(=O)N(CC23CC4CC(CC(C4)C2)C3)[C@@H]1c1ccc(CO)cc1I`, the z-score was -5.69.

With `COC(=O)C1(C)C=C2C(=C(c3ccccc3)C(=O)C2C)CN1` (stereo unspecified), the z-score is -0.266.

For `O=C1[C@H]2[C@H]3[C@H](O)[C@H](O)CC(=NO[C@@H]4O[C@H](CO)[C@@H](O)[C@H](O)[C@H]4O)[C@@H]3CC[C@H]2C(=O)N1Cc1ccccc1`, the z-score was -0.435.

Turning to `CCOC(=O)CCN1C(=O)[C@H]2[C@H]3[C@H](O)C=CC(=O)[C@@H]3CC[C@H]2C1=O`, the z-score is 0.507.

Consider `Cc1cc2c(nc1C)CCCN2CC(C)ON=C1[C@H]2CCn3c(=O)n(-c4ccccc4)c(=O)n3[C@H]2[C@H](O)[C@@H]2O[C@H]12` (stereo partly specified), for which the z-score was 0.357.

For the compound `CCCCc1nc2c(c3c1C[C@H](C)OC3)CN(CCC(C)C)CC2`, the z-score was -0.262.

These data come from PubChem BioAssay.
